From PubChem BioAssay (NCATS)
Records with an inconclusive call do not appear. The source made the active and inactive calls. Calls follow the shape of the dose curve; as a rule, active = well fitted curve in the direction sought with a large enough effect; inconclusive = small, poorly fitted or top-dose-only effect, or another doubt; inactive = no such curve, though single readings can be large; an effect the other way counts as inactive or inconclusive.

Columns and labels:
[1] = Cell Viability - LYMP2-010 (AID 981); conditions: LYMP2-010 lymphoblastoid cell viability, qHTS; series mostly up to 92.2 µM; also: nearly all actives have a fitted effect of over 55% in size; also: potency is read from the fitted curve at half-maximal effect
Method in brief: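 This 24 hr viability screen uses LYMP2-010 lymphoblastoid cells, quantifies ATP via luciferase luminescence, and derives AC50 from Hill fits of qHTS concentration-response data.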

[2] = Cell Viability - LYMP2-012 (AID 982); conditions: LYMP2-012 lymphoblastoid cell viability qHTS; series mostly up to 92.2 µM;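 also: cellular ATP by luciferase luminescence where a drop means cytotoxicity; cells exposed to compound for one day before reading; nearly all actives have a fitted effect of over 55% in size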; also: potency is read from the fitted curve at half-maximal effect
[3] = Cell Viability - LYMP2-014 (AID 983); conditions: LYMP2-014 lymphoblastoid cells, viability qHTS; series mostly up to 92.2 µM;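 also: cells exposed to compound for 24 h at 37 °C; nearly all actives have a fitted effect of over 50% in size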; also: potency is read from the fitted curve at half-maximal effect
Method in brief: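 Quantitative HTS in lymphoblastoid cells: 24 hr compound exposure, then CellTiter-Glo ATP luminescence. Positive control was tetraoctylammonium bromide, 6.4pM to 92 uM.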

[4] = Cell Viability - LYMP2-016 (AID 984); conditions: LYMP2-016 lymphoblastoid cell viability, qHTS; series mostly up to 92.2 µM; also: nearly all actives have a fitted effect of over 55% in size
Method in brief: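 qHTS, 1536-well: 2500 LYMP2-016 cells/well, 5 hr 37 C, compound added, 24 hr 37 C, CellTiter-Glo 30 min RT, luminescence. Tetraoctylammonium bromide positive control. AC50 via Hill fit.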

[5] = Cell Viability - LYMP2-018 (AID 985); conditions: LYMP2-018 lymphoblastoid cells, viability (qHTS); series mostly up to 92.2 µM; also: nearly all actives have a fitted effect of over 50% in size
Method in brief: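 In this qHTS viability assay, cells are treated for 24 hr and cellular ATP is quantified by luciferase-based luminescence, with tetraoctylammonium bromide as positive control.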

[6] = Cell Viability - LYMP2-020 (AID 986); conditions: series mostly up to 92.2 µM;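 also: cells exposed to compound for 24 h at 37 °C; nearly all actives have a fitted effect of over 55% in size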
Method in brief: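 Cells at 2500 per well receive a 24 hr compound exposure at 37 C. Viability is measured as ATP-dependent luciferase luminescence, with AC50 modeled from qHTS concentration-response curves.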

[7] = Cell Viability - LYMP2-022 (AID 987); conditions: LYMP2-022 lymphoblastoid cell viability; series mostly up to 92.2 µM; also: nearly all actives have a fitted effect of over 55% in size
Method in brief: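 In this qHTS cytotoxicity screen, compound titrations were incubated 24 hr at 37 C with human lymphoblastoid cells in complete medium. Luciferase-based ATP luminescence provided the viability signal.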

[8] = Cell Viability - LYMP2-024 (AID 988); conditions: LYMP2-024 lymphoblastoid cell viability; series mostly up to 92.2 µM; also: nearly all actives have a fitted effect of over 60% in size
Method in brief: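 Cells at 2500 per well received compound for 24 hr after a 5 hr settling period. Viability was scored by CellTiter-Glo luminescence, with AC50 from Hill fits.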

[9] = Cell Viability - LYMP1-002 - Assay at 24 hr (AID 993); conditions: LYMP1-002 lymphoblastoid cells viability; series mostly up to 92.2 µM; also: potency is read from the fitted curve at half-maximal effect
Method in brief: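 Viability was judged from intracellular ATP using a luciferase read-out, following a 24-hour compound incubation at 37 C of lymphoblastoid cells seeded at 2500 per well. Concentration-response data were fitted to the Hill equation for AC50.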

[10] = Counterscreen for APE1 Inhibitors: Fluorescent Dye Displacement Validation Assay (AID 1707); conditions: fluorescent dye displacement from DNA; series mostly up to 57.1 µM
Method in brief: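 Endpoint fluorescence read at 480 nm excitation / 540 nm emission; DNA-binding compounds lower signal by displacing 250 nM Thiazole Orange from 50 nM dsDNA containing a tetrahydrofuran abasic site, Tris-HCl pH7.5 buffer with NaCl and MgCl2.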

[11] = target: Endonuclease 4 (Escherichia coli (strain K12)) (UniProt P0A6C1); assay: Counterscreen for APE1 Inhibitors: qHTS Validation Assay for Inhibitors of Endonuclease IV (AID 1708); conditions: E. coli endonuclease IV, DNA cleavage fluorescence; series mostly up to 57.1 µM
Method in brief: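 Read-out: fluorescence rise (ex 525/em 598 nm) from incision of a TAMRA/BHQ-2 double-stranded THF abasic-site substrate (50 nM), measured kinetically; third-minus-first read difference gave reaction progress. Enzyme 2 nM.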

[12] = qHTS for differential inhibitors of proliferation of Plasmodium falciparum line 7G8 (AID 1815); conditions: Plasmodium falciparum 7G8 proliferation inhibition; series mostly up to 28.7 µM;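 also: parasite growth measured after three days of incubation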; also: potency is read from the fitted curve at half-maximal effect
[13] = qHTS for differential inhibitors of proliferation of Plasmodium falciparum line GB4 (AID 1816); conditions: Potency: Plasmodium falciparum GB4 proliferation inhibition; series mostly up to 28.7 µM;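 also: parasite growth measured after 72 h incubation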; also: potency is read from the fitted curve at half-maximal effect
[14] = qHTS for differential inhibitors of proliferation of Plasmodium falciparum line 3D7 (AID 1876); also: potency is read from the fitted curve at half-maximal effect; conditions: P. falciparum 3D7 proliferation inhibition; series mostly up to 28.7 µM
[15] = target: Alpha-galactosidase A (Homo sapiens) (UniProt P06280); assay: Counterscreen for Glucocerebrosidase Inhibitors: qHTS Assay for Human alpha-Galactosidase at pH 4.5 (AID 992); conditions: purified enzyme, fluorogenic substrate; series mostly up to 76.9 µM
Method in brief: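 Fluorogenic 4-MU alpha-D-galactoside (80 uM) hydrolysis, 2 nM enzyme, pH 4.5 citrate buffer + 0.005% Tween-20; 20 min RT; NaOH/glycine pH 10 stop; Ex365/Em440. Compounds titrated 0.7 nM–77 uM; Hill-equation AC50.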

[16] = target: alpha-glucosidase (Oryza sativa, rice) (UniProt Q653V4); assay: Counterscreen for Glucocerebrosidase Inhibitors: qHTS Assay for Rice alpha-Glucosidase at pH 5.0 (AID 997); conditions: rice alpha-glucosidase enzyme activity; series mostly up to 76.9 µM
Method in brief: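 Endpoint fluorogenic assay at pH 5.0: compounds (0.7 nM to 77 uM) titrated against 4 nM rice enzyme and 400 uM 4-MU-alpha-glucoside for 20 min at room temperature; NaOH/glycine stop, read ex 365/em 440 nm, Hill-fitted AC50.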

[17] = target: Alpha-galactosidase (Coffea arabica) (UniProt Q42656); assay: Counterscreen for Glucocerebrosidase Inhibitors: qHTS Assay for Coffee Bean alpha-Galactosidase at pH 5.9 (AID 998); conditions: coffee bean alpha-galactosidase enzyme assay; series mostly up to 76.9 µM
Method in brief: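 Enzyme 2 nM + cpd (0.7 nM–77 uM titration) + 4-MU-alpha-Gal 80 uM, pH 5.9 citrate/Tween-20, RT 20 min, NaOH/glycine stop pH 10, fluor 365/440. Normalized to no-enzyme and full-activity controls; Hill-fit AC50.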

[18] = target: DNA repair nuclease/redox regulator APEX1 (Homo sapiens) (UniProt P27695); assay: qHTS Validation Assay for Inhibitors of the Human Apurinic/apyrimidinic Endonuclease 1 (APE1) (AID 1705;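 also: TAMRA fluorescence gain over two minutes as APE1 cuts a quenched THF abasic duplex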); conditions: purified APE1 endonuclease activity, fluorescence, titration; series mostly up to 57.1 µM
Method in brief: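 Read-out: TAMRA fluorescence (525 nm ex, 598 nm em) from cleavage of a quenched THF abasic-site duplex, 50 nM final; activity taken as intensity change between third and first of three reads 60 s apart.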

Measured: Potency

Sequence of Alpha-galactosidase (Coffea arabica) (Q42656 whole entry, looked up): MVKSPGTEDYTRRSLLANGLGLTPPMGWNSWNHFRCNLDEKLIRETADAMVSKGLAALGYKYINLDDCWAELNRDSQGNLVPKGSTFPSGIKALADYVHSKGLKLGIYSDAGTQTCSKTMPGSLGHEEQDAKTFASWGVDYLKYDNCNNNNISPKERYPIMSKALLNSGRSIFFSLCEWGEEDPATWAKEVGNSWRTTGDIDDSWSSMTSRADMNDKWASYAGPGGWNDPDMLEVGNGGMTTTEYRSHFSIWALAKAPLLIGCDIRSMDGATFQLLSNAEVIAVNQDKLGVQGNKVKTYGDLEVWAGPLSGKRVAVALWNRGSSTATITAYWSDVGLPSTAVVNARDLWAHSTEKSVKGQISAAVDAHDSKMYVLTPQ
Sequence of Alpha-galactosidase A (Homo sapiens) (P06280 whole entry, looked up): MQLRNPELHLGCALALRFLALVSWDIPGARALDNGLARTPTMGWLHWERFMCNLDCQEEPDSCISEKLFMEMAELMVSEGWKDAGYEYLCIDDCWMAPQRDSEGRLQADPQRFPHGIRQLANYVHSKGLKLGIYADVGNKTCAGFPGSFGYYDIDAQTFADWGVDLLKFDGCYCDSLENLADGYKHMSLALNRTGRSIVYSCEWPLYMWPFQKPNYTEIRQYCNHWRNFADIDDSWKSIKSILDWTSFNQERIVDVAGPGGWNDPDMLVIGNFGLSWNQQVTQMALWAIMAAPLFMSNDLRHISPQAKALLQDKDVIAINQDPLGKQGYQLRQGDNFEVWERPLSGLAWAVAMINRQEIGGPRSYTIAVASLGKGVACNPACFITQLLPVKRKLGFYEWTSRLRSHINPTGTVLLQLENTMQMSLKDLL
Sequence of DNA repair nuclease/redox regulator APEX1 (Homo sapiens) (P27695 whole entry, looked up): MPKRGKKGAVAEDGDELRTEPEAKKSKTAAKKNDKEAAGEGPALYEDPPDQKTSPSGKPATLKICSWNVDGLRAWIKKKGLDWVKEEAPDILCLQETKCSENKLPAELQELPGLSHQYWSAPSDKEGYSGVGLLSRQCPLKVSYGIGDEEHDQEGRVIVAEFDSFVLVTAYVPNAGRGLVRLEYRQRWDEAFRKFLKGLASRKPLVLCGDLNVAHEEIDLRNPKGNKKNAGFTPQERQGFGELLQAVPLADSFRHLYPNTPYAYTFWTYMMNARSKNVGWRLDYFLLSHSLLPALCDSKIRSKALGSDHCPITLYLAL

ClC=C(Cl)Cl
inactive: [1] | [2] | [3] | [4] | [5] | [6] | [7] | [8] | [9]

CCOC(=O)c1ccccc1C(=O)OCC
inactive: [1] | [2] | [3] | [4] | [5] | [6] | [7] | [8] | [9]

C[N+]1(C)C2CCC1CC(OC(=O)c1c[nH]c3ccccc13)C2 (configuration not stated)
inactive: [10] | [11]
active: [12] 11.2 µM | [13] 12.6 µM | [14] 14.1 µM

C[N+]1(C)[C@@H]2CC[C@H]1CC(OC(=O)c1c[nH]c3ccccc13)C2 (some centres not stated)
inactive: [15] | [16] | [17]

COc1ccc2c(c1)/C(=C/c1cnc[nH]1)C(=O)N2
active: [12] 7.08 µM | [13] 8.91 µM | [14] 12.6 µM
inactive: [15] | [16] | [17] | [18]

O=[N+]([O-])c1ccc(F)c([N+](=O)[O-])c1
inactive: [2] | [3] | [4] | [6] | [9]

O=C/C=C/c1ccccc1
inactive: [1] | [2] | [3] | [4] | [5] | [6] | [7] | [8] | [9]

S=C=S
inactive: [1] | [2] | [3] | [4] | [5] | [6] | [7] | [8] | [9]

C/C(O)=C(\C#N)C(=O)Nc1cc(Br)ccc1Br
inactive: [18] | [12] | [13] | [14]

C=CCN=C=S
inactive: [1] | [2] | [3] | [4] | [5] | [6] | [7] | [8] | [9]

O=Cc1ccco1
inactive: [1] | [2] | [3] | [4] | [5] | [6] | [7] | [8] | [9]

CC(C)CCON=O
inactive: [1] | [2] | [3] | [4] | [5] | [6] | [7] | [8] | [9]

C[C@H]1CC[C@@H]2[C@@H](C)[C@H]3[C@H](C[C@H]4[C@@H]5CC=C6CC(O[C@@H]7O[C@H](CO)[C@H](O)[C@H](O[C@@H]8O[C@H](CO)[C@@H](O)[C@H](O)[C@H]8O)[C@H]7O[C@H]7O[C@@H](C)[C@H](O)[C@@H](O)[C@H]7O)CC[C@]6(C)[C@H]5CC[C@]34C)N2C1 (some centres not stated)
active: [1] 39.8 µM | [2] 31.6 µM | [3] 50.1 µM | [9] 25.1 µM

ClC(Cl)(Cl)Cl
inactive: [1] | [2] | [3] | [4] | [5] | [6] | [7] | [8] | [9]

Oc1cc(Cl)c(Cl)cc1Cl
inactive: [1] | [2] | [3] | [4] | [5] | [6] | [7] | [9]

O=[N+]([O-])c1ccccc1
inactive: [1] | [2] | [3] | [4] | [5] | [6] | [7] | [8] | [9]

CNc1ccc2oc(C[C@H]3O[C@@]4(CC[C@H]3C)O[C@H]([C@H](C)C(=O)c3ccc[nH]3)[C@H](C)C[C@H]4C)nc2c1C(=O)O
active: [12] 1.12 µM | [13] 1.26 µM | [14] 1 µM
inactive: [18] | [10]

c1ccc2c(c1)[I+]c1ccccc1-2
inactive: [15] | [16] | [17]
active: [12] 0.1 µM | [13] 0.0708 µM | [14] 0.0708 µM

CCCCCl
inactive: [1] | [2] | [3] | [4] | [5] | [6] | [7] | [8] | [9]
